Assay outcomes from PubChem BioAssay.
In the library only some 19% were active in any assay of this set; here they are far more common.
TDP1 cell CPT: DT40-hTDP1 cell growth loss with CPT | chicken DT40 Tdp1-/-;hTDP1 cells + 20 nM CPT, ATP luminescence, 48 h | Potency, µM (highest dose often 46.2 µM), without a hit: at the highest dose activity change, negative = growth inhibition, hits mostly inhibitors | 420,000 compounds, 12% hits | AID 686979; further: nearly all actives have a fitted effect of over 55% in size
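Chicken DT40 Tdp1-/- cells complemented with human TDP1, 400 cells/well, exposed to compounds plus 20 nM camptothecin for at least 48 h at 37 C; viability read as ATP content by CellTiter-Glo luminescence.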
TDP1 inh: inhibitors of human tyrosyl-DNA phosphodiesterase TDP1 | Q9NUW8 | recombinant TDP1, AlphaScreen DNA substrate cleavage | Potency, µM (doses to about 130 µM), without a hit: at the highest dose activity change, negative = inhibition, most hits filed as inhibitors | 350,000 compounds, 0.28% hits | AID 485290; further: nearly all actives have a fitted effect of over 40% in size
Target sequence (Q9NUW8 whole entry, looked up): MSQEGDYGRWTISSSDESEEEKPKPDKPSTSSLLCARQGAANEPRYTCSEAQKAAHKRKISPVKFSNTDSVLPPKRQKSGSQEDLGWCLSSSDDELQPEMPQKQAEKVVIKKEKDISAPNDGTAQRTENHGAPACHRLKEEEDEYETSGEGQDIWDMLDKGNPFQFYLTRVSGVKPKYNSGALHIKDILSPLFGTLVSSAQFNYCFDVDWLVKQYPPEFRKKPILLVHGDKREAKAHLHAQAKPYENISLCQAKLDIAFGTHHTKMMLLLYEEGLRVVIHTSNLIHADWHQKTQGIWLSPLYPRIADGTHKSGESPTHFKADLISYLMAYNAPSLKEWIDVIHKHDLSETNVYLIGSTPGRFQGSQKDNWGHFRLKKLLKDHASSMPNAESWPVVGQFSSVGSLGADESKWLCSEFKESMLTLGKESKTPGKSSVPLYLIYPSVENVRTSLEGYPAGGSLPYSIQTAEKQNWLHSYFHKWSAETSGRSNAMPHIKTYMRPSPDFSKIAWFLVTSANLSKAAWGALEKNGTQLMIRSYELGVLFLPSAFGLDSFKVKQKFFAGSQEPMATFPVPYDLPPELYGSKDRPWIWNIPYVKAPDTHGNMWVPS
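Recombinant E. coli-expressed Tdp1 (1 nM) preincubated with compound 15 min at RT, then 5'-biotin/3'-phosphotyrosine-FITC DNA substrate (15 nM) added for 5 min. AlphaScreen beads (10 ug/ml) added, 10 min RT; tyrosine-FITC cleavage read as signal loss.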
Gal4-VP16 FLuc: counter-screen for ROR gamma inhibitors: Gal4-VP16 reporter; Potency, µM (doses to about 53.6 µM), without a hit: top-dose activity, negative = inhibition, actives largely listed as inhibitors; Drosophila S2 Gal4-VP16 UAS-luciferase, luminescence, 20 h; 310,000 compounds, 3.5% hits;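 further: Gal4-VP16 expression switched on by copper sulfate through the metallothionein promoter; nearly all actives have a fitted effect of over 50% in size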
RORg inh: inhibitors of mouse ROR gamma transcriptional activity; Drosophila S2 Gal4-RORgamma UAS-luciferase reporter, 20 h; P51450; Potency, µM (highest dose often 53.6 µM), for inactives: top-dose activity change, negative = inhibition, actives largely listed as inhibitors; 310,000 compounds, 5.4% hits; further: nearly all actives have a fitted effect of over 60% in size
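Luminescence from a UAS-regulated Photinus luciferase reporter in stably transfected Drosophila Schneider cells is measured; decreased signal marks ROR gamma inhibition. Fusion expression is induced by 700 uM copper sulfate for 20 hr.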
DT40 TDP1 no CPT: qHTS for Inhibitors of human tyrosyl-DNA phosphodiesterase 1 (TDP1): qHTS in cells in absence of CPT; Potency, µM (series often up to 46.2 µM), without a hit: at the top dose activity change, negative = growth inhibition, most hits filed as inhibitors; DT40 Tdp1-/- hTDP1 cells, no CPT, ATP luminescence, 48 h; 420,000 compounds, 15% hits; further: nearly all actives have a fitted effect of over 55% in size
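No-CPT arm: Tdp1-/-;hTDP1 DT40 cells (400/well) plus compounds, incubated ≥48 hr at 37 °C. Readout CellTiter-Glo luminescence.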
The depositor's hits bear a star; u = inconclusive; x = no result given; [ ] = remark or other dose. The call rests on the fitted dose curve; in most records, active means well fitted curve in the direction sought with a large enough effect; inconclusive means small, poorly fitted or top-dose-only effect, or another doubt; inactive means no such curve, though single readings can be large; an effect the other way counts as inactive or inconclusive. On the % scale 0 is the no-effect control and ±100 the full control effect; potency means the concentration at half of the fitted maximal effect.

SMILES | TDP1 cell CPT | TDP1 inh | Gal4-VP16 FLuc | RORg inh | DT40 TDP1 no CPT
C[C@H](CO)N1C[C@H](C)[C@@H](CN(C)C(=O)Nc2ccc(C(F)(F)F)cc2)Oc2c(NC(=O)CCC(F)(F)F)cccc2C1=O | u | -1% | x | x | u
C=C1[C@H](CO)[C@@H](O)C[C@@H]1n1cnc2c(=O)[nH]c(N)nc21 | 0.0084µM* | x | x | x | 0.0053µM*
OCCCNc1cc(-c2ccccc2)nc2cc(-c3ccc(F)cc3)nn12 | 8.2µM* | x | 6% | 20%[1.91 µM] | 5.2µM*
COc1ccc(N2CCN(CCNC(=O)Nc3ccc(C)c(Cl)c3)CC2)cc1 | 23µM* | x | 4% | 19% | 16µM*
O=C1C=C(Nc2ccc(O)cc2)CC(c2ccco2)C1 (configuration not stated) | 21µM* | 3% | -1% | u | 23µM*
COc1cccc(/C=N/NC(=O)CSc2ccccc2C)c1O | 1.2µM* | 8% | 0.79µM* | 0.71µM* | 1.3µM*
Cc1ccc2cc(CN(Cc3ccco3)C(=S)NCC3CCCO3)c(=O)[nH]c2c1 (configuration not stated) | u | 6% | -11% | 27% | 21µM*
Cc1ccc(Sc2cnc(N)nc2C)cc1 | u | 2% | 2% | 2% | 16µM*
Cc1ccc(C2(C)CC(C)(C)N(C(=O)CSc3nnc(C)s3)c3ccccc32)cc1 (configuration not stated) | 21µM* | 5% | -22% | -1% | 16µM*
O=C(OCc1ccc(Br)cc1)c1cc([N+](=O)[O-])ccc1N1CCOCC1 | 0.73µM* | x | x | x | 0.46µM*
C[C@H](O)[C@@H](C(=O)N1CCN(C(=O)OC(C)(C)C)CC1)n1cc(CCCCNC(=O)OC(C)(C)C)nn1 | -23% | 3% | 6% | 3% | u
CCOC(=O)Cn1c(COc2ccccc2OC)[n+](C)c2ccccc21 | u | x | x | x | -5%
CCCC(=O)Nc1cccc(Oc2nc(C)cc(C)c2C#N)c1 | u | 0% | -9% | -13% | u
C/C(=N\NC(=O)c1ccc(NS(=O)(=O)c2cccs2)cc1)c1ccc(Cl)cc1 | u | 6% | 4% | -7% | 23µM*
COc1ccc(Cl)cc1NC(=S)Nc1ccccc1C | u | 7% | u | 11µM* | 23µM*
COc1cc(-c2nnc(SC(C)C(=O)Nc3c(C)n(C)n(-c4ccccc4)c3=O)o2)cc(OC)c1OC (configuration not stated) | -12% | 0% | 3% | 9% | 0%
O=C(Nc1cccc(Cl)c1)c1cc(-c2ccc3c(c2)OCCO3)on1 | u | x | x | x | 12µM*
CCOc1ccc(-n2c(=O)c3c(C)c(C)sc3n(CC(=O)N3CCC(C)CC3)c2=O)cc1 | u | 3% | x | x | 21µM*
O=C(CCc1c[nH]c2ccccc12)NCCc1ccccc1 | 5% | 4%[0.0935 µM] | -8% | -8% | -23%
O=C(CSc1nc(-c2ccco2)cc(C(F)(F)F)n1)Nc1ccc2c(c1)OCO2 | u | 3% | -11% | 42% | u
Cc1cccc(N2CCN(C(=O)c3cccc(N4CCCC4=O)c3)CC2)c1C | u | 3% | -1% | 30% | u
O=C(CSc1nnc(COc2cccc3cccnc23)o1)N1CCCC1 | -4% | 0% | 1% | -6% | -27%
O=C1N[C@@H](Cc2ccccc2)COC(=O)[C@H](Cc2ccc(F)cc2)C/C=C\C[C@H]1CC(=O)N(CCO)Cc1ccccc1 | 21µM* | 2% | x | x | 8.2µM*
C=CCNC(=O)/C(C#N)=C\c1cc(Cl)c(O)c(OCC)c1 | -1% | 3% | -1% | 3% | -2%
Cc1ccc(C(=O)N(Cc2ccco2)Cc2ccco2)cc1 | -11% | 5% | x | x | u
CC/C(=N\NC(=O)c1ccoc1C)c1ccc(C)o1 | 2% | -13% | 10% | 5µM* | -16%
CC(C)COc1ccc(Br)cc1CNC(C)(C)C | u | x | 0% | -6% | u
O=C(NCCN1CCOCC1)C1CCC(=O)N1Cc1ccc(F)cc1 (configuration not stated) | 6% | 3% | -4% | -18% | -2%
Cc1[nH]n(-c2ccc(Cl)cc2)c(=O)c1N=Nc1cccnc1 | 18µM* | -1% | 0% | u | 16µM*
